Screening results: PubChem BioAssay, National Center for Advancing Translational Sciences (NCATS)
AMA1-RON2 inh – disrupts binding of P. falciparum AMA1 to RON2; AlphaScreen AMA1-biotinylated RON2 peptide binding; Potency, µM (doses to about 58.2 µM), inactives show top-dose activity change, negative = inhibition, hits mostly inhibitors; 360,000 tested, 0.2% active;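 also: 0% = vehicle wells and -100% = peptide control; nearly all actives have a fitted effect of over 45% in size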
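AMA1 (3D7) with his tag at 25 nM final met compounds first, then biotinylated RON2 peptide at 25 nM; detection used donor plus acceptor beads, 10 µg/mL apiece, read by AlphaScreen after 30 min at room temperature.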
Tb PYK inh – T. brucei pyruvate kinase inhibition. Q57TT1. TbPYK enzyme, Kinase-Glo Plus ATP luminescence, 45 min. Potency, µM (titrated, usually from 76.8 µM), for inactives: at the top dose activity, negative = inhibition, most hits filed as inhibitors. 410,000 tested, 0.12% active; also: nearly all actives have a fitted effect of over 50% in size
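Glycolytic pyruvate kinase of T. brucei was incubated with substrate, test compound and 130 uM ADP for 45 minutes at room temperature. Luminescent Kinase-Glo Plus signal was measured after 10 minutes.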
Sm TGR inh – blocks Schistosoma mansoni thioredoxin glutathione reductase; Potency, µM (highest dose often 114 µM), without a hit: at the top dose activity change, negative = inhibition, hits mostly inhibitors; purified TGR, DTNB reduction, TNB absorbance 405 nm; 360,000 tested, 3% active; also: nearly all actives have a fitted effect of over 60% in size
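TGR 20 nM + NADPH 100 uM (dispensed conc.), cpd preinc 15 min RT; start with NADPH (500 uM addition) then DTNB (15 mM addition). Kinetic TNB absorbance, 405 nm filter. Four-parameter Hill fit across titration.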
LmPK inhibitor – LmPK (Leishmania mexicana) enzyme inhibition | Q27686 | purified LmPK, Kinase-Glo ATP luminescence, 1 h | Potency, µM (top dose mostly 57.5 µM), without a hit: top-dose activity change, negative = inhibition, most hits filed as inhibitors | 290,000 tested, 0.37% active
Target sequence (Q27686 whole entry, looked up): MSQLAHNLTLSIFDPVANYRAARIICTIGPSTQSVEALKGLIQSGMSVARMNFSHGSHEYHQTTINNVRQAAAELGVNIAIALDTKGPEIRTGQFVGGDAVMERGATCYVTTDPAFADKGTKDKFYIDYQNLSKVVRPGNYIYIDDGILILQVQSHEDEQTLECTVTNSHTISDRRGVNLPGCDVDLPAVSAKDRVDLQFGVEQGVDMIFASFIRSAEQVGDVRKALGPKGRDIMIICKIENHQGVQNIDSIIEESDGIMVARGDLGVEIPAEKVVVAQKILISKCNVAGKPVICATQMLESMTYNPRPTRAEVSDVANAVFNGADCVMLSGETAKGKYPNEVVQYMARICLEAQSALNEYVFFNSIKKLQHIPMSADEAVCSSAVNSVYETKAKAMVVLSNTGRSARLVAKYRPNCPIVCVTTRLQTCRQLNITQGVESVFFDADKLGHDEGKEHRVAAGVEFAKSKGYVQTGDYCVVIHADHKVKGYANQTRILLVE
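Pyruvate kinase activity monitored as ATP production (luciferase luminescence). Conditions: 0.1 nM enzyme, 0.5 mM PEP, 0.1 mM ADP, 1 h, RT; normalized against uninhibited and no-enzyme wells.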
RE007 growth inh – less growth of the S. pombe RE007 Vpr strain. S. pombe RE007 Vpr strain, BacTiter-Glo ATP luminescence, 24 h. Potency, µM (top dose mostly 92.2 µM), for inactives: at the top dose activity change, negative = less growth, hits mostly inhibitors. 360,000 tested, 0.21% active. AID 651644; active = well fitted falling curve with a large enough effect; inconclusive = small, poorly fitted or top-dose-only effect; inactive = no such curve, though single readings can be large or run the other way; also: nearly all actives have a fitted effect of over 50% in size
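Fission yeast strain RE007, carrying one chromosomally integrated HIV-1 vpr copy, was seeded at OD 0.01 in PMG+AL medium with 23 nL pinned compound. After 24 h at 30 °C and 99% humidity, viability was read by BacTiter-Glo luminescence.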
* hit, by the source's call; ? = inconclusive; . = no result given; ! = a repeat was not active; [ ] = another dose, or the depositor's remark. Most compounds without a hit are left out; they make up all but 3.2% or so of the library. Unless noted, calls follow the shape of the dose curve; as a rule, active = well fitted curve in the direction sought with a large enough effect; inconclusive = small, poorly fitted or top-dose-only effect, or another doubt; inactive = no such curve, though single readings can be large; an effect the other way counts as inactive or inconclusive. Unless noted, % is scaled to controls: 0 for no effect and ±100 for the full control effect; potency is read from the fitted curve at half-maximal effect.

SMILES	AMA1-RON2 inh	Tb PYK inh	Sm TGR inh	LmPK inhibitor	RE007 growth inh
O=[N+]([O-])c1cc(F)c2cccnc2c1O	-73%	-13%	3.2µM*	2%	?
CCOc1ccccc1C(=O)Nc1cc(-c2nc3cccnc3s2)ccc1C	.	-7%	-1%	.	.
COc1cccc(-c2c(NC(=O)c3ccco3)n(-c3ccc(C)cc3)nc(C)c2=O)c1	34%	-6%	79µM*	3%	12%
CCN1C(=O)C(=C/C=C/c2ccco2)C(=O)N(CC)C1=S	4%	-17%	8.9µM*	4%	-17%
COc1ccc(C(=O)CCN2CCc3cc(OC)c(OC)cc3C2)cc1	-15%	-9%	?	0%	25µM*
O=C(NCC(c1cccs1)S(=O)(=O)c1ccccc1)c1ccc(C(F)(F)F)cc1 (stereo not drawn)	.	3%	3%	.	.
CN1C(=S)N(c2ccccc2)C(=O)/C1=C/c1ccco1	-24%	-1%	?	-2%	?
O=C(Nc1cccc(Cl)c1)c1ccc2nc(Cc3ccccc3)oc2c1	.	3%	11%	.	.
Cn1nc([N+](=O)[O-])c(C(C#N)c2ccccn2)c(Cl)c1=O (stereo not drawn)	-3%	1%	4.5µM*	-11%	4%
COc1cccc2c1Oc1ncccc1N(C(=O)Nc1cccc(Cl)c1)C2	.	4%	5%	.	.
CC(=O)SC[C@@H](C)C(=O)N1CCC[C@H]1C(=O)N[C@@H](Cc1ccccc1)C(=O)O	.	-4%	.	.	.
CNC(=O)C1CCC(Cn2c(=O)c3sccc3n(CC(=O)N3CCCC3)c2=O)CC1 (stereo not drawn)	.	-1%	-8%	.	.
Cc1[nH]c2ccccc2c1C(c1ccccn1)N1CCCC1 (stereo not drawn)	-4%	2%	?	3%	-9%
Nc1ccc(N=Nc2ccccc2)c2cccnc12	20µM*	-11%	?	1%	-22%
Cc1nc2nc(-c3cccs3)cn2nc1C	64%	-14%	?	28µM*	?
C[C@@]12CCC=C[C@H]1[C@H](c1ccoc1)N(Cc1ccccc1)C2=O	0%	6%	35µM*	6%	-3%
CCN(CC)c1ccc(/C=N/NC(=O)C(O)(c2ccccc2)c2ccccc2)o1	.	.	14µM*	-1%	.
O=C(NCc1ccco1)C1CCN(C(=O)c2ccc([N+](=O)[O-])cc2)CC1	-3%	1%	25µM*	-2%	-7%
O=C(COc1ccccc1[N+](=O)[O-])N1CCC(c2nc3ccccc3o2)CC1	.	0%	4%	.	.
O=C(/C=C/c1ccco1)N1CCN(S(=O)(=O)/C=C/c2ccccc2)CC1	-17%	-3%	13µM*	-4%	-3%
CC(C)CCn1c(=O)c2ccccc2n2c(CCl)nnc12	-13%	-5%	3.2µM*	-4%	0%
COc1cc(C(C[N+](=O)[O-])c2c(N)n(C)c(=O)n(C)c2=O)ccc1O (stereo not drawn)	-11%	-1%	-31%	4%	?
Cc1nnc(C)n1/N=C/c1c(O)ccc2ccccc12	95%	-5%	28µM*	-2%	-4%
CCNC(=O)Nc1nc2ccccc2s1	0%	4%	0%	-6%	12%
c1ccc2c(c1)ccc1ccccc12	14%	1%	.	.	2%
SMILES	AMA1-RON2 inh	Tb PYK inh	Sm TGR inh	LmPK inhibitor	RE007 growth inh
CCC1CCCCN1S(=O)(=O)c1ccc(C(=O)Nc2sc3c(c2C(N)=O)CCC3)cc1 (stereo not drawn)	.	-2%	35µM*	.	.
O=C1OC(c2ccccc2)=NC12CC2c1ccc(Cl)cc1 (stereo not drawn)	37%	-20%	14µM*	2%	27%
O=C1C(Cl)=C(N2CCCCC2)C(=O)C(Cl)=C1c1cnc(N2CCCCC2)s1	8.9µM*	?	0.25µM*	20µM*	-25%
O=C(c1ccc2nc(-c3ccco3)c(-c3ccco3)nc2c1)N1CCC2(CC1)OCCO2	-24%	-9%	1.6µM*	1%	-9%
CC(OC(=O)c1cccc(S(=O)(=O)N2CCN(C)CC2)c1)C(=O)Nc1ccc(C(N)=O)cc1 (stereo not drawn)	-1%[11.6 µM]	0%	-2%	.	2%
O=C1NN(c2ccccc2)C(=O)/C1=C\c1ccccc1	-7%	-28%	?	-4%	2%
O=C1CC(N2CCN(c3ccc(Cl)cc3)CC2)C(=O)N1c1ccc(F)cc1 (stereo not drawn)	0%	3%	?	-1%	3%
